ELG1 DNA repair – qHTS screen for small molecules that inhibit ELG1-dependent DNA repair in human embryonic kidney (HEK293T) cells expressing luciferase-tagged ELG1. HEK293T ELG1-luciferase reporter, luminescence, 16 h; DNA damage induced by 5-fluorouridine. 330,000 compounds, 2.3% hits. Potency, µM (highest dose often 46.1 µM), usual class: inhibitors; note: nearly all actives have a fitted effect of over 55% in size
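HEK293T cells expressing luciferase-tagged ELG1 (2,000/well) received 5-Fluorouridine plus compound or DMSO for 16 hr at 37 °C. Luciferase was read by ONE-Glo luminescence after 30 min at room temperature.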
NPC1 prom act – qHTS Assay for NPC1 Promoter Activators. AID 485313, 2010. Potency, µM (highest dose often 9.22 µM), usual class: activators. Huh7 NPC1 promoter luciferase reporter, 24 h. 320,000 compounds, 2.4% hits; note: nearly all actives have a fitted effect of over 60% in size
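Huh7 reporter cells (NPC1 promoter driving luciferase) are dosed with compound for 24 h at 37 °C, 5% CO2; luciferase detection reagent is then added and luminescence measured after 10 min at ambient temperature.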
ELG1 genotox – qHTS screen for small molecules that induce genotoxicity in human embryonic kidney (HEK293T) cells expressing luciferase-tagged ELG1 | HEK293T ELG1-luciferase reporter, luminescence, 16 h | Potency, µM (series often up to 46 µM), actives largely listed as activators | 330,000 compounds, 1.3% hits | AID 504466, 2011; note: nearly all actives have a fitted effect of over 60% in size
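HEK293T cells expressing luciferase-tagged ELG1 were exposed to compound or DMSO vehicle for 16 hr at 37 °C and 5% CO2. Luciferase activity was then measured with ONE-Glo after 30 min at room temperature.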
SMN2 splice up – qHTS Assay for Enhancers of SMN2 Splice Variant Expression; 210,000 compounds, 2.8% hits; HEK293 SMN2-luciferase splicing reporter, luminescence, 30-36 h; AID 1458, 2008; Potency, µM (series often up to 46.1 µM), most hits filed as activators; note: nearly all actives have a fitted effect of over 55% in size
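qHTS luciferase splicing reporter: luminescence rises when SMN2 exon 7 is included in transfected HEK293 cells. Compound exposure lasted 30-36 h at 37C, with 4.5 mM final sodium butyrate as control, followed by a ONE-Glo read.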
Rab9 prom act – qHTS Assay for Rab9 Promoter Activators | Huh7 Rab9 promoter-luciferase reporter, luminescence, 24 h | Potency, µM (doses to about 9.22 µM), actives largely listed as activators | 320,000 compounds, 2.8% hits; note: nearly all actives have a fitted effect of over 60% in size
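Luciferase signal after 10 min detection reagent at ambient indicates Rab9 promoter upregulation; stably transfected Huh7 cells were treated 24 h with compound in DMSO at 37 °C, 5% CO2.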
FLuc counter – qHTS profiling assay for firefly luciferase inhibitor/activator using purifed enzyme and Km concentrations of substrates (counterscreen for miR-21 project). purified FLuc, Km substrates, luminescence inhibition. Potency, µM (top dose mostly 57.5 µM), hits mostly inhibitors. 360,000 compounds, 6.9% hits. AID 588342, 2011; note: nearly all actives have a fitted effect of over 55% in size
Target sequence (P08659 whole entry, looked up): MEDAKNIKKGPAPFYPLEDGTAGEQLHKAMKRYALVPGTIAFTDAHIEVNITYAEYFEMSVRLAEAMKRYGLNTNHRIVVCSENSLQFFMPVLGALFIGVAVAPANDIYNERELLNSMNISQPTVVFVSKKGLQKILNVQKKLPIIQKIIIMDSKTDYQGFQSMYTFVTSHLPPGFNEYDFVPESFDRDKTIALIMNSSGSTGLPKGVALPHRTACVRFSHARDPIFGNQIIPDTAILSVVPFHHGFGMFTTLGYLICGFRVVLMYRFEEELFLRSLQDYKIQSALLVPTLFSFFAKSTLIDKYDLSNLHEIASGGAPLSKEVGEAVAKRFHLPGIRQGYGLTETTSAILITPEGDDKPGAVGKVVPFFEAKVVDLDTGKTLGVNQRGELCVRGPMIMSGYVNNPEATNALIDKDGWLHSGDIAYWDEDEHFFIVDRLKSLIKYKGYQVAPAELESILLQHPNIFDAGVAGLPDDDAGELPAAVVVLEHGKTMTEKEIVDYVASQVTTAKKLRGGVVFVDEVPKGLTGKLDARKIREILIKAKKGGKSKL
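Purified P. pyralis luciferase (10nM final) with 10uM D-luciferin and 10uM ATP (Km levels) in 50mM Tris acetate pH 7.5, 10mM Mg acetate, 0.01% Tween-20, 0.05% BSA; qHTS 6-point titration, ~60 µM downward; luminescence read.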
Numbers stand for hits; [ ] = another dose, or the depositor's remark. In the library only some 9.3% were active in any assay of this set; here they are far more common. Calls come from the whole dose curve; as a rule, active = well fitted curve in the direction sought with a large enough effect; inconclusive = small, poorly fitted or top-dose-only effect, or another doubt; inactive = no such curve, though single readings can be large; an effect the other way counts as inactive or inconclusive.

Results for COCCNS(=O)(=O)c1ccc(-c2ccc(S(=O)(=O)NCCOC)cc2)cc1 ?
ELG1 DNA repair: inconclusive; NPC1 prom act: inconclusive; ELG1 genotox: inconclusive; SMN2 splice up: 20µM; Rab9 prom act: 1µM; FLuc counter: 4.3µM

Results for CCOC(=O)/C(=C\c1ccc(OC(F)F)cc1)C1=Nn2c(nnc2-c2ccc(Cl)cc2)SC1 ?
ELG1 DNA repair: 12µM; NPC1 prom act: inactive; ELG1 genotox: inactive; SMN2 splice up: inactive; Rab9 prom act: inactive; FLuc counter: inactive

How did O=C(CNc1ccc(F)cc1)N/N=C1\CCCc2ccccc21 do in these assays?
ELG1 DNA repair: inactive; NPC1 prom act: inactive; ELG1 genotox: inactive; SMN2 splice up: inactive; Rab9 prom act: inactive; FLuc counter: inactive

Results for Cc1cccc(-c2nc(CSCC(=O)N3CCN(c4cccc(C)c4C)CC3)c(C)o2)c1 ?
FLuc counter: inactive

How did CN(C)/C=C(\C#N)C(=O)N/N=C/c1ccc(F)cc1 do in these assays?
ELG1 DNA repair: inactive; NPC1 prom act: inactive; ELG1 genotox: inactive; SMN2 splice up: inactive; Rab9 prom act: inactive; FLuc counter: 17µM

What do the screens show for `CCNC(=S)N1CCN(c2ccccn2)CC1`?
ELG1 DNA repair: inactive; NPC1 prom act: inactive; ELG1 genotox: inactive; Rab9 prom act: inactive; FLuc counter: inactive

What do the screens show for `CC1CN(S(=O)(=O)c2ccc(NC(=O)c3cc(-c4ccccc4O)n[nH]3)cc2)CC(C)O1` (stereo unspecified)?
ELG1 DNA repair: 20µM; NPC1 prom act: inactive; ELG1 genotox: inactive; SMN2 splice up: inactive; Rab9 prom act: inactive; FLuc counter: inactive

Results for CC(C)(C)OC(=O)NCCCC[C@H](NC(=O)c1nc[nH]c1C(=O)N1CCN(c2ccccc2)CC1)C(=O)OC(C)(C)C ?
ELG1 DNA repair: 21µM; NPC1 prom act: inactive; ELG1 genotox: inactive; Rab9 prom act: inactive; FLuc counter: inactive

What do the screens show for `CCCCCC(=O)Nc1ccc(Cl)cn1`?
ELG1 DNA repair: inconclusive; NPC1 prom act: inconclusive; ELG1 genotox: inactive; SMN2 splice up: inactive; Rab9 prom act: inactive; FLuc counter: inactive

What do the screens show for `Cc1cccc(/C=C2\CCC(=C3SCCCS3)C2=O)c1`?
ELG1 DNA repair: inconclusive; NPC1 prom act: 0.32µM; ELG1 genotox: inconclusive; SMN2 splice up: inconclusive; Rab9 prom act: 0.089µM; FLuc counter: 0.085µM

Results for COc1ccc(-n2nc(C(=O)NCC(=O)Nc3cccc(Cl)c3)c3ccccc3c2=O)cc1 ?
ELG1 DNA repair: 13µM; NPC1 prom act: inactive; ELG1 genotox: inactive; Rab9 prom act: inactive; FLuc counter: inactive

What do the screens show for `CCN(CC)CCNC(=O)C(Oc1ccccc1)Oc1ccccc1`?
ELG1 DNA repair: inactive; NPC1 prom act: inactive; ELG1 genotox: inactive; Rab9 prom act: inactive; FLuc counter: inactive

What do the screens show for `O=C(Nc1cccc(Cl)c1)c1cc(-c2ccco2)on1`?
ELG1 DNA repair: inconclusive; NPC1 prom act: inactive; ELG1 genotox: inactive; Rab9 prom act: inactive; FLuc counter: 2.7µM

Results for Cc1ccc(N/N=C(\C#N)C(=N)N2CCCCC2)cc1 ?
ELG1 DNA repair: inconclusive; NPC1 prom act: 0.45µM; ELG1 genotox: inconclusive; Rab9 prom act: 0.5µM; FLuc counter: 5.4µM

How did Cc1cc2c(NC(=O)Nc3ccc(C(C)(C)C)cc3)cccc2nn1 do in these assays?
ELG1 DNA repair: 15µM; NPC1 prom act: inactive; ELG1 genotox: inactive; Rab9 prom act: inactive; FLuc counter: 12µM

How did CCOC(=O)N1CCN(c2c(NCCCOC(C)C)c(=O)c2=O)CC1 do in these assays?
ELG1 DNA repair: inactive; NPC1 prom act: inactive; ELG1 genotox: inactive; SMN2 splice up: inactive; Rab9 prom act: inactive; FLuc counter: inactive

What do the screens show for `S=C(NCc1ccco1)N1CCOCC1`?
ELG1 DNA repair: inconclusive; NPC1 prom act: inactive; ELG1 genotox: inactive; SMN2 splice up: inactive; Rab9 prom act: inactive; FLuc counter: inactive

What do the screens show for `FC(F)(F)c1cccc(N2CCN(c3nnnn3-c3ccccc3)CC2)c1`?
ELG1 DNA repair: inactive; NPC1 prom act: inactive; ELG1 genotox: inactive; SMN2 splice up: inactive; Rab9 prom act: inactive; FLuc counter: inactive

What do the screens show for `CCOC(=O)C1CCN(CC(=O)N(CC(C)C)c2c(N)n(CC(C)C)c(=O)[nH]c2=O)CC1`?
ELG1 DNA repair: inactive; NPC1 prom act: inactive; ELG1 genotox: inconclusive; SMN2 splice up: inactive; Rab9 prom act: inactive; FLuc counter: inactive

Results for COCCN=C1NN=C(c2ccc(NC(C)=O)cc2)CS1 ?
ELG1 DNA repair: inconclusive; NPC1 prom act: inactive; ELG1 genotox: inactive; SMN2 splice up: inactive; Rab9 prom act: inactive; FLuc counter: inactive

How did CCN(C(=O)CSc1nc(-c2ccc(C(C)C)cc2)no1)c1ccccc1 do in these assays?
FLuc counter: 9.5µM

How did O=C(NC1CCCC1)c1cccc(Cl)c1 do in these assays?
ELG1 DNA repair: inactive; NPC1 prom act: inactive; ELG1 genotox: inactive; SMN2 splice up: inactive; Rab9 prom act: inactive; FLuc counter: inactive

How did O=C(COC(=O)C12CC3CC(CC(O)(C3)C1)C2)Nc1ccc(Br)cc1F do in these assays?
ELG1 DNA repair: inconclusive; NPC1 prom act: inconclusive; ELG1 genotox: inconclusive; Rab9 prom act: 3.55µM

How did COc1cc2c(cc1OC)C(C)N(C(=O)C1COc3ccccc3O1)CC2 (stereo unspecified) do in these assays?
ELG1 DNA repair: 23µM; NPC1 prom act: inactive; ELG1 genotox: inactive; SMN2 splice up: inconclusive; Rab9 prom act: inactive; FLuc counter: inactive

Results for Cn1c(SCC(=O)c2ccccc2)nnc1-c1cnccn1 ?
ELG1 DNA repair: inconclusive; NPC1 prom act: inconclusive; ELG1 genotox: inconclusive; SMN2 splice up: inactive; Rab9 prom act: 3.16µM; FLuc counter: inconclusive

What do the screens show for `NC(=O)c1ccsc1NC(=O)CS(=O)(=O)c1ccc(Cl)cc1`?
ELG1 DNA repair: inactive; NPC1 prom act: inactive; ELG1 genotox: inactive; Rab9 prom act: inactive; FLuc counter: inactive

How did Clc1ccc(CSc2nncn2-c2ccc3c(c2)OCCO3)cc1 do in these assays?
ELG1 DNA repair: inactive; NPC1 prom act: inactive; ELG1 genotox: inactive; Rab9 prom act: inactive; FLuc counter: inactive

How did O=C(Cc1c[nH]c2ccccc12)NCc1ccc2c(c1)OCO2 do in these assays?
ELG1 DNA repair: 12µM; NPC1 prom act: inactive; ELG1 genotox: inactive; SMN2 splice up: inactive; Rab9 prom act: inactive; FLuc counter: inconclusive

What do the screens show for `CC(C)(C)C(=O)O/N=C(\N)c1ccc(Br)cc1`?
ELG1 DNA repair: inactive; NPC1 prom act: inactive; ELG1 genotox: inactive; Rab9 prom act: inactive; FLuc counter: 21µM

What do the screens show for `Cc1ccc(S(=O)(=O)N2CCOCC2)cc1C(=O)Nc1ccncc1`?
ELG1 DNA repair: inactive; NPC1 prom act: inactive; ELG1 genotox: inactive; Rab9 prom act: inactive; FLuc counter: inactive

How did Cc1onc(-c2ccccc2)c1C(=O)N1CCCC(C(F)(F)F)C1 (stereo unspecified) do in these assays?
ELG1 DNA repair: inactive; NPC1 prom act: inactive; ELG1 genotox: inactive; Rab9 prom act: inactive; FLuc counter: inactive

How did CCOC(=O)N1CCN(C(=O)c2nn(-c3cc(OC)cc(OC)c3)c(=O)c3ccccc23)CC1 do in these assays?
ELG1 DNA repair: inconclusive; NPC1 prom act: inactive; ELG1 genotox: inactive; SMN2 splice up: inactive; Rab9 prom act: inactive; FLuc counter: inactive

High-throughput results: PubChem, National Center for Advancing Translational Sciences (NCATS)
